Data on 38 molecules can be found in PubChem BioAssay (NCATS).

Results filed as inconclusive are left out. Unmarked numbers belong to inactive results. Calls of active or inactive are those of the source. Calls follow the shape of the dose curve; as a rule, active = well fitted inhibition curve with a large enough effect; inconclusive = small, poorly fitted or top-dose-only effect; inactive = flat fitted curve, though single readings scatter.
% is scaled to controls: 0 for no effect and ±100 for the full control effect.
Also: nearly all actives have a fitted effect of over 65% in size.

Sequence of Glutathione peroxidase 1 (Homo sapiens) (P07203 whole entry, looked up): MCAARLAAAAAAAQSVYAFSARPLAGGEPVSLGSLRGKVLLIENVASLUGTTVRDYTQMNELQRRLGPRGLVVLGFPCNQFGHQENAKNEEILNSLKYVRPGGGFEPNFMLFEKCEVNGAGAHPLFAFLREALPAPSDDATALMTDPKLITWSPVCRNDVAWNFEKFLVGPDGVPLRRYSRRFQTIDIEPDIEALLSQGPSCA
Sequence of Phospholipid hydroperoxide glutathione peroxidase GPX4 (Homo sapiens) (P36969 whole entry, looked up): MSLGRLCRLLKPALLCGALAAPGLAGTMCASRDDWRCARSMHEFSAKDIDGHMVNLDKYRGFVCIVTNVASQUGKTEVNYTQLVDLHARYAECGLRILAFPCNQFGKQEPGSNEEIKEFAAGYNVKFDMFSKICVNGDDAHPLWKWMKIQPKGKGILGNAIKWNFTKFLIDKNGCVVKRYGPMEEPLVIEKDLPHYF

One experiment has as its target Glutathione peroxidase 1 (Homo sapiens) (UniProt P07203). The experiment is described as follows: Primary qHTS Assay for Inhibitors of Recombinant Selenoprotein Glutathione Peroxidase 1 (GPX1) (AID 1845191). Conditions: recombinant GPX1, GR-coupled NADPH fluorescence, 15 min; series mostly up to 48.8 µM; activity, negative = inhibition: at the top concentration. The procedure, abridged:
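GPX1 10 nM, GR 100 nM, GSH 1 mM, NADPH 0.5 mM, CHP 0.5 mM (final). 30-min cpd preincubation, RT. Ex340/Em450 read t=0, t=15 min.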
In general terms: qHTS replaces the single test concentration by a dilution series.
For the molecule `CC1=CC(=O)CC2C1(O)CCC(C)C21CC(c2ccoc2)OC1=O` (centres undefined), the “activity, negative = inhibition” value was -7.85% [at 27.7 µM].

`COC(=O)CC1CC(c2ccc(O)cc2)=NO1` (centres undefined): the “activity, negative = inhibition” value was -28.9%.

Turning to `COC(=O)C1=CO[C@@H](O[C@@H]2O[C@H](CO)[C@@H](O)[C@H](O)[C@H]2O)[C@@H]2C(COC(C)=O)=C[C@H](O)[C@H]12`, the “outcome” value is “inactive [at 27.7 µM]”.

In the case of `O=C1NC(=O)C(c2cn(-c3ccccc3)nc2-c2ccc(F)cc2)N1` (centres undefined), the result was inactive.

`COC(=O)c1ccnc(-c2cc(C(=O)NCCc3ccccc3)ccn2)c1`: the “activity, negative = inhibition” value is -11.5%.

With `COc1ccc([C@@]2(O)c3c(ccc4c3OC(C)(CCC=C(C)C)C=C4)NC(=O)[C@@H]2OC)cc1` (some centres undefined), the “activity, negative = inhibition” value is -19.7% [at 27.7 µM].

Another experiment addresses Phospholipid hydroperoxide glutathione peroxidase GPX4 (Homo sapiens) (UniProt P36969). The experiment is described as follows: Primary qHTS Assay for Inhibitors of Recombinant Selenoprotein Glutathione Peroxidase 4 (GPX4) (AID 1845192). The settings on record: recombinant GPX4, GR-coupled NADPH fluorescence, 15 min; series mostly up to 50 µM; activity change, negative = inhibition: at the top concentration. In a few lines: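 qHTS, GR-coupled: GPX4 200 nM + cpd 30 min RT → GSH 1 mM, NADPH 0.5 mM, GR 100 nM → CHP 0.5 mM start; fluor 340/450 at t0 and t15 min; no-enzyme wells as control.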
As to `COc1cc2ncnc(Nc3ccc(O)cc3)c2cc1OC`, the outcome was inactive.

As to `CC(C)(C)NC(=O)[C@@H](c1cccnc1)N(C(=O)c1ccco1)c1ccc(C(C)(C)C)cc1`, the “activity change, negative = inhibition” value was -26.3%.

For `C=C1CCC2C(C)(C)C(O)CCC2(C)C1CCC(C)CCOC(C)=O` (centres undefined), the “activity change, negative = inhibition” value is -26.4% [at 27.8 µM].

As for `CC1(C)C=CN2C(=O)C3=CCCN3C(=O)[C@@H]2C[C@@]12Nc1ccccc1C2=O`, the “activity change, negative = inhibition” value was -13.1% [at 27.8 µM].

`OC/C=C/c1ccc(O[C@@H]2O[C@H](CO)[C@@H](O)[C@H](O)[C@H]2O)cc1`: the “outcome” value was “inactive [at 27.8 µM]”.

`C=C(C(=O)O)C1CC2=C(C)CCCC2(C)C[C@@H]1O` (some centres undefined): the “activity change, negative = inhibition” value was 1.77%.

On to `CO[C@H]1C[C@@H]2CC[C@@H](C)[C@@](O)(O2)C(=O)C(=O)N2CCCC[C@H]2C(=O)O[C@H]([C@H](C)C[C@H]2CC[C@@H](OP(C)(C)=O)[C@H](OC)C2)CC(=O)[C@H](C)/C=C(\C)[C@@H](O)[C@@H](OC)C(=O)[C@H](C)C[C@H](C)/C=C/C=C/C=C/1C`, for which the “activity change, negative = inhibition” value was -9.44% [at 27.8 µM].

As to `CSc1ccc(C(=O)N[C@@H]2CCCC[C@@H]2NC(=O)CNC(=O)c2cc(C(F)(F)F)ccc2NC(=O)NC(C)C)cc1`, the “activity change, negative = inhibition” value is 3.55%.

Turning to `C=CC(C)(C)c1[nH]c2cc3c(cc2c1CC1NC(=O)C2=CCCN2C1=O)C=CC(C)(C)O3` (centres undefined), the “activity change, negative = inhibition” value is -19.5% [at 27.8 µM].

As for `COc1ccc(-n2[nH]c(=O)c3[nH]c4cc(Cl)ccc4c(=O)c3c2=O)c(C)c1`, the “activity change, negative = inhibition” value is -24.2%.

As to `CN=C(N)NCCCCC/C=C(/C)CC(C)C1OC(=O)C(C)C(O)/C=C/C(C)C(O)CC(O)C(C)C(O)CCC(C)C(O)CC2(O)OC(CC(OC(=O)CC(=O)O)CC(O)CC(O)C(C)C(O)/C(C)=C/CCC1C)CC(O)C2O` (centres undefined), the “activity change, negative = inhibition” value is -8.92% [at 15.3 µM].

On to `COc1ccc([C@@]2(O)c3c(ccc(CC=C(C)C)c3O)NC(=O)[C@@H]2OC)cc1`, for which the “activity change, negative = inhibition” value was -14.7% [at 27.8 µM].

Take `C[C@@H]1CCC/C=C/[C@H]2CC(=O)C[C@@H]2[C@@H](O)/C=C/C(=O)O1`: the “activity change, negative = inhibition” value is -10.3%.

On to `CC1(C)CCCC2(C)C(CO)C(CO)=CCC12` (centres undefined), for which the “activity change, negative = inhibition” value is -11.4%.

As for `C[C@@H]1O[C@@H](O[C@@H]2[C@@H](O)[C@H](O[C@H]3CC[C@@]4(C)C(CC[C@]5(C)C4CC=C4[C@@H]6CC(C)(C)CC[C@]6(C(=O)O[C@@H]6O[C@H](CO)[C@@H](O)[C@H](O)[C@H]6O)CC[C@]45C)C3(C)C)O[C@H](C(=O)O)[C@H]2O)[C@H](O)[C@H](O)[C@H]1O` (some centres undefined), the “activity change, negative = inhibition” value was -4.66% [at 15.3 µM].

`CC(=O)O[C@@H]1CC(C)=C2[C@H]1[C@H](C)CC[C@H]2/C=C(\C)C(=O)O`: the “activity change, negative = inhibition” value is -14.3%.

As for `C=CC(=O)Nc1cc(Nc2ncc(Cl)c(-c3c[nH]c4ccccc34)n2)c(OC)cc1N(C)CCN(C)C`, the “activity change, negative = inhibition” value is -17.9%.

Consider `COc1ccc(C2COc3cc(O)ccc3C2)c(O)c1` (centres undefined), for which the “activity change, negative = inhibition” value was 1.18%.

On to `C=C1[C@H](OC(C)=O)[C@H]2[C@@H](OC(C)=O)[C@](C)(OC(C)=O)C[C@]2(OC(C)=O)C(=O)[C@H](C)/C=C/C(C)(C)C(=O)[C@H](OC(=O)C(C)C)[C@H]1OC(C)=O`, for which the “activity change, negative = inhibition” value is -24.7% [at 15.3 µM].

With `Cc1ccccc1C#Cc1ccc(CCC(=O)O)cc1`, the “activity change, negative = inhibition” value is -8.12%.

On to `COC(=O)Cc1cc2c(c([N+](=O)[O-])c1)N(C(=O)CC[C@H](N)C(=O)O)CC2`, for which the “activity change, negative = inhibition” value is -1.74%.

As for `COc1cc(Br)c(S(=O)(=O)Nc2ccc(C(F)(F)F)c(O[C@@H]3CCN(C)C3)c2)cc1OC`, the “activity change, negative = inhibition” value is 5.2%.

For the molecule `N#CC(c1ccnc(OCc2ccc(CN3CCOCC3)cc2)n1)c1nc2ccccc2s1` (centres undefined), the “activity change, negative = inhibition” value is 2.05%.

In the case of `Cc1ccc(S(=O)(=O)Nc2ccccc2N2CCCCC2)s1`, the “activity change, negative = inhibition” value is 7.85%.

With `C/C=C1\[C@H](O[C@@H]2O[C@H](CO)[C@@H](O)[C@H](O)[C@H]2O)OC=C2C(=O)OCCc3ccc(O)c(c3)Oc3ccc(cc3)CCOC(=O)C[C@H]21`, the “activity change, negative = inhibition” value is -15.6% [at 15.3 µM].

Turning to `COc1c(/C=C/C(C)(C)O)ccc2c1C(=O)OCc1cc(C)cc(O)c1O2`, the “activity change, negative = inhibition” value was -1.9% [at 27.8 µM].

Turning to `CC(C)/C=C1\NC(=O)C(C(C)C)n2c1nc1c(c2=O)C=CC=CO1` (centres undefined), the “activity change, negative = inhibition” value was -4.11% [at 27.8 µM].

As to `C=C1C(OC(C)=O)CCC2(C)CC3(OC)OC(=O)C(C)=C3CC12` (centres undefined), the “activity change, negative = inhibition” value is -1.59% [at 27.8 µM].

`O=C1C=CC(O)(/C=C/C(=O)OC[C@H]2O[C@@H](Oc3ccc(O)cc3)[C@H](O)[C@@H](O)[C@@H]2O)C=C1`: the “activity change, negative = inhibition” value is -3.19% [at 27.8 µM].

For `O=S(=O)(Nc1ccccn1)c1ccc(N=Cc2c(O)[nH]c3ccc4ncsc4c23)cc1`, the outcome is “inactive [at 9.73 µM]”.

Turning to `COc1cc(N)c(Cl)cc1C(=O)NC[C@@H]1CCN2CCC[C@@H]12`, the “activity change, negative = inhibition” value is -11.4%.

Consider `C=C1CCC2C(C)(C)CCC[C@]2(C)[C@H]1C/C=C(\CO)C(=O)C(=O)O` (some centres undefined), for which the “activity change, negative = inhibition” value is -0.809% [at 27.8 µM].

On to `CC1=CC(=O)CC2C1(O)CCC(C)C21CC(c2ccoc2)OC1=O` (centres undefined), for which the “activity change, negative = inhibition” value was -9.02% [at 27.8 µM].

In the case of `COC(=O)CC1CC(c2ccc(O)cc2)=NO1` (centres undefined), the “activity change, negative = inhibition” value is -0.325%.

Consider `COC(=O)C1=CO[C@@H](O[C@@H]2O[C@H](CO)[C@@H](O)[C@H](O)[C@H]2O)[C@@H]2C(COC(C)=O)=C[C@H](O)[C@H]12`, for which the “activity change, negative = inhibition” value was -6.23% [at 27.8 µM].

`O=C1NC(=O)C(c2cn(-c3ccccc3)nc2-c2ccc(F)cc2)N1` (centres undefined): the “activity change, negative = inhibition” value was -1.85%.

On to `COC(=O)c1ccnc(-c2cc(C(=O)NCCc3ccccc3)ccn2)c1`, for which the “activity change, negative = inhibition” value was 2.14%.

Regarding `COc1ccc([C@@]2(O)c3c(ccc4c3OC(C)(CCC=C(C)C)C=C4)NC(=O)[C@@H]2OC)cc1` (some centres undefined), the “activity change, negative = inhibition” value is -21% [at 27.8 µM].
